The values below come from publication PMC11062922 (Nature Chemical Biology, 2023).

By IC50 is commonly meant the midpoint of a concentration-inhibition curve. Higher therefore signals weaker potency in that assay.

Read-outs that look alike come from different tables or passages of the source.

One experiment deals with CDK1_CycB1. Particulars: Highest Assay Concentration (M): 9.9999999999999995E-7.
The subject of the next experiment is CK2alpha1. Conditions: Highest Assay Concentration (M): 9.9999999999999995E-7.
Another experiment has as its system CK2alpha2. Particulars: Highest Assay Concentration (M): 9.9999999999999995E-7.
Another experiment has as its system CLK2. Set-up: species or system human, MV4-11 + K-562 + COLO205 + SK-N-BE2 + OVCAR-8. Conditions: read-out: apparent Kd, n = 1.
For the next experiment, the system named is ACOX1. Set-up: species or system human, MV4-11 + K-562 + COLO205 + SK-N-BE2 + OVCAR-8. Conditions: read-out: apparent Kd, n = 1.
For another experiment, the system named is WEE1. Further details: species or system human, MV4-11 + K-562 + COLO205 + SK-N-BE2 + OVCAR-8. Particulars: read-out: apparent Kd; compound concentrations: 100 nM and 1000 nM (sheet 'Samples'), CATDS: 4.3913811824171201E-2; n = 1.
In another experiment the test system is ADCK3. Further details: species or system human, MV4-11 + K-562 + COLO205 + SK-N-BE2 + OVCAR-8. Conditions: read-out: apparent Kd, n = 1.
A further experiment deals with CDK13. Set-up: species or system human, MV4-11 + K-562 + COLO205 + SK-N-BE2 + OVCAR-8. Conditions: read-out: apparent Kd, compound concentrations: 100 nM and 1000 nM (sheet 'Samples'), n = 1.
Another experiment concerns PDXK. Set-up: species or system human, MV4-11 + K-562 + COLO205 + SK-N-BE2 + OVCAR-8. Conditions: read-out: apparent Kd, compound concentrations: 100 nM and 1000 nM (sheet 'Samples'), n = 1.
The test system of another experiment is ILK. Further details: species or system human, MV4-11 + K-562 + COLO205 + SK-N-BE2 + OVCAR-8. Particulars: read-out: apparent Kd, n = 1.
Another experiment deals with PI4KB. Further details: species or system human, MV4-11 + K-562 + COLO205 + SK-N-BE2 + OVCAR-8. Particulars: read-out: apparent Kd, n = 1.
For the next experiment, the system named is PIK3CB. Set-up: species or system human, MV4-11 + K-562 + COLO205 + SK-N-BE2 + OVCAR-8. Particulars: read-out: apparent Kd, compound concentrations: 100 nM and 1000 nM (sheet 'Samples'), n = 1.
A further experiment has as its system CAMK2B. Set-up: species or system human, MV4-11 + K-562 + COLO205 + SK-N-BE2 + OVCAR-8. Conditions: read-out: apparent Kd, compound concentrations: 100 nM and 1000 nM (sheet 'Samples'), n = 1.
The test system of a further experiment is MAP3K6. Further details: species or system human, MV4-11 + K-562 + COLO205 + SK-N-BE2 + OVCAR-8. Particulars: read-out: apparent Kd, compound concentrations: 100 nM and 1000 nM (sheet 'Samples'), n = 1.
The next experiment relates to BMPR1B. Set-up: species or system human, MV4-11 + K-562 + COLO205 + SK-N-BE2 + OVCAR-8. Particulars: read-out: apparent Kd; compound concentrations:100 nM and 1000 nM (sheet 'Samples'); n = 1.
Where [1] appears, read: compound concentrations:100 nM and 1000 nM (sheet 'Samples').

For `CONC1=NC(=O)/C(=C/c2ccc3ncccc3c2)S1` [RO4613269-000], the IC50 with CDK1_CycB1 came to 2.74e-06 M; with CK2alpha1 it was 1.16e-07 M; with CK2alpha2, 6.53e-08 M. For the compound `Clc1cc(Cl)cc(Nc2ccnc(Nc3cc(Cl)cc(Cl)c3)n2)c1` [GSK175726A], in the experiment on CLK2 (compound concentrations: 100 nM and 1000 nM (sheet 'Samples'), CATDS: 1.2027926669680101E-2), the potency estimated from few doses was 0.432 µM. As for `Cc1cccc(Nc2nc(N[C@H]3CCCC[C@H]3N)ncc2C(N)=O)c1.Cl` [GSK986310C], the potency estimated from few doses in the experiment on ACOX1 (setting [1]) was 1.34 µM. In the case of `O=C1NC(=O)/C(=C/c2ccc3ncccc3c2)S1` [RO4603632-000], the IC50 in the experiment on CDK1_CycB1 was found to be 8.37e-06 M; with CK2alpha1, 5.79e-07 M; in the experiment with CK2alpha2, 3.72e-07 M.

As to `COc1ccc(Nc2ncc(C#N)c(Nc3ccccc3C(N)=O)n2)cc1N1CCN(C)CC1.Cl` [GSK1558669A], the potency estimated from few doses in the experiment with WEE1 is 0.0104 µM. Turning to `Cl.Cl.NCC(C(=O)Nc1cc(Br)c(-c2ccnc3[nH]ccc23)s1)c1ccccc1.NCC(C(=O)Nc1cc(Br)c(-c2ccnc3[nH]ccc23)s1)c1ccccc1` (stereo not drawn) [GSK1269851A], in the experiment on CLK2 (setting [1]), the potency estimated from few doses was 0.73 µM. Take `CCn1c(-c2nonc2N)nc2c(C#CC(C)(C)O)nc(O[C@@H](CN)c3ccccc3)cc21.O=C(O)C(F)(F)F` [GSK1007102B]: the potency estimated from few doses with ADCK3 (setting [1]) is 1.06 µM.

With `CCN(CC)Cc1ccc(Nc2nccc(-c3cnn4ncccc34)n2)cc1` [GW780056X], the potency estimated from few doses in the experiment with ACOX1 (compound concentrations: 100 nM and 1000 nM (sheet 'Samples'), CATDS: 2.3991726091544201E-2) was 0.753 µM; in the experiment with CDK13 (CATDS: 1.9982527917222499E-2) it was 1.33 µM; in the experiment with PDXK (CATDS: 2.0244692732670499E-2), 1.27 µM. Regarding `O=C(O)C(F)(F)F.O=c1[nH]ccc2nc(N[C@@H]3CCNC3)nc(Nc3ccc4c(c3)S(=O)(=O)CC4)c12` [GSK2181306A], the potency estimated from few doses with ILK (compound concentrations: 100 nM and 1000 nM (sheet 'Samples'), CATDS: 7.7202242880441098E-3) is 2.32 µM. For the compound `O=C1N=C(NCCCc2ccccc2)S/C1=C\c1ccc2ncccc2c1` [RO4493941-000], the potency estimated from few doses in the experiment with ADCK3 (compound concentrations: 100 nM and 1000 nM (sheet 'Samples'), CATDS: 7.1008465963160003E-2) was 0.94 µM. Regarding `c1ccc(-c2n[nH]cc2Nc2ccnc3ccccc23)nc1` [GW694077X], the potency estimated from few doses in the experiment on CLK2 (compound concentrations: 100 nM and 1000 nM (sheet 'Samples'), CATDS: 3.5523964233137598E-2) is 0.477 µM. On to `CNCC#Cc1c(F)ccc2c1/C(=C/c1[nH]ccc1OC)C(=O)N2.Cl` [RO0281601-001], for which the potency estimated from few doses with ACOX1 (compound concentrations: 100 nM and 1000 nM (sheet 'Samples'), CATDS: 2.54235943095352E-2) is 1.14 µM. With `Cc1cccc(Nc2nc(N[C@H]3CCNC3)ncc2C(N)=O)c1.Cl` [GSK2197149A], the potency estimated from few doses with PI4KB (setting [1]) is 0.892 µM. For `CCn1c(-c2cccnc2O)nc2cnccc21` [SB-736715], the potency estimated from few doses was 1.98 µM in the experiment on ILK (compound concentrations: 100 nM and 1000 nM (sheet 'Samples'), CATDS: 1.2476704483333699E-2); 1.1 µM in the experiment on PIK3CB (CATDS: 1.6268370150171501E-2). As for `CS(=O)(=O)Nc1cccc(-c2ccc3c(NC(=O)C4CC4)n[nH]c3c2)c1` [SB-742864], the potency estimated from few doses in the experiment on ADCK3 (compound concentrations: 100 nM and 1000 nM (sheet 'Samples'), CATDS: 0.16822822033669799) is 0.659 µM. In the case of `COc1cc[nH]c1/C=C1\C(=O)Nc2ccc(F)c(C#CC3(O)CCNCC3)c21.Cl` [RO0282986-001], the potency estimated from few doses in the experiment with CAMK2B (CATDS: 2.6528417916085501E-2) is 0.123 µM; in the experiment on CLK2 (compound concentrations: 100 nM and 1000 nM (sheet 'Samples'), CATDS: 1.56056735722173E-2) it was 0.36 µM. Consider `FC(F)(F)c1ccc(-c2ncn(CCCN3CCOCC3)c2-c2ccncc2)cc1` [SB-217780], for which, in the experiment with MAP3K6 (CATDS: 0.20378278704682301), the potency estimated from few doses was 1.72 µM. As for `CNCc1ccc(-c2cc(-c3nc(-c4ccc(S(=O)(=O)C(C)C)cc4)cnc3N)on2)cc1` [VE-822], the potency estimated from few doses with BMPR1B is 0.868 µM.

Consider `COC(=O)c1cccc(NC(=O)NC2CCN(c3ccnc(Nc4cc(OC)c(OC)c(OC)c4)n3)C2)c1` (stereo not drawn) [GSK1379767A], for which, in the experiment with ADCK3 (compound concentrations: 100 nM and 1000 nM (sheet 'Samples'), CATDS: 9.7786771136585404E-2), the potency estimated from few doses is 1.86 µM. As for `Cc1ccccc1C1=C(c2cn(C)c3ccccc23)C(=O)NC1=O` [RO0317612-000], the potency estimated from few doses was 0.761 µM in the experiment with ACOX1 (compound concentrations: 100 nM and 1000 nM (sheet 'Samples'), CATDS: 0.16885310198044201); 0.479 µM in the experiment with CAMK2B (CATDS: 0.21692870054448801); 0.529 µM with PDXK (CATDS: 0.20460809182567499). Turning to `Cn1cc(C2=C(c3c(S(C)=O)n(C)c4ccccc34)C(=O)NC2=O)c2ccccc21` (stereo not drawn) [RO0317379-000], the potency estimated from few doses in the experiment with PDXK (CATDS: 0.122248811016512) was 1.03 µM.

As to `NS(=O)(=O)c1ccc(NC=C2C(=O)Nc3ccc4ncsc4c32)cc1` [GW589933X], the potency estimated from few doses in the experiment on CDK13 (CATDS: 1.7118564959648301E-2) was 1.7 µM. For the compound `CC(C)N1CC(=O)N(C)c2cnc(Nc3cccc(S(=O)(=O)CCN4CCOCC4)c3)nc21` [BI00009348], the potency estimated from few doses with MAP3K6 (CATDS: 7.2828700738199706E-2) was 0.698 µM. As for `Nc1nc(-c2ccc3c(N)n[nH]c3c2)cc(N2CCCC(NC(=O)c3ccccc3)C2)n1` (stereo not drawn) [GSK2286775B], the potency estimated from few doses with ILK (setting [1]) is 1.79 µM. Take `CCC(CC)(CC)n1cnc2c(N)ncnc21` [SKF-97620]: the potency estimated from few doses with PI4KB (compound concentrations: 100 nM and 1000 nM (sheet 'Samples'), CATDS: 7.0031928225578105E-2) was 0.17 µM; with PIK3CB (CATDS: 4.8769305637968503E-2), 0.337 µM.
